HIV RNase H inh-1: inhibitors of HIV-1 reverse transcriptase RNase H; P04585; RT-RNase H RNA/DNA duplex cleavage, fluorescence; inhibition, % at 10 µM; 65,000 compounds, 1.9% hits; in the data active = inhibition above about 50%
HIV RNase H inh-2: confirmation of HIV-1 reverse transcriptase RNase H inhibitors; shares compounds with HIV RNase H inh-1; Recombinant RT RNase H, fluorescent RNA/DNA duplex cleavage; inhibition, % at 10 µM; 1,000 compounds, 39% hits; AID 651; in the data active = inhibition above about 48%
Each line names hits and unclear results; the compound was inactive in the other large screens (follow-up assays come after a bar, where shown). This is one part of a sample in which hits are shown more often than they occur.

CCC(c1c(C)[nH]oc1=O)c1c(C)[nH]oc1=O	none
COc1ccccc1OCc1nnc(SCC(=O)NCc2ccco2)n1Cc1ccco1	HIV RNase H inh-1 66 | HIV RNase H inh-2 inactive
Cc1csc(NC(=O)CSc2nnc(-c3ccc(S(=O)(=O)N4CCCC4)cc3)o2)n1	none
COC(=O)c1sccc1NC(=O)Cn1cnc2c1c(=O)n(C)c(=O)n2C	none
CCOc1ccc(CNC(=O)C(CC)n2nc(C)n3c(cc4occc43)c2=O)cc1OC (stereo unspecified)	none
O=C(CSCc1cccc(Br)c1)N1CCOCC1	none
COC(=O)CSc1nc2c(c(=O)n(C)c(=O)n2C)n1CCC(C)C	HIV RNase H inh-1 74 | HIV RNase H inh-2 inactive
CCc1nc2scc(-c3ccccc3)c2c(=O)n1N	none
CCCCn1c2nc3ccccc3nc2c2c(=N)oc(C)nc21	none
COC(=O)c1ccc2c(=O)n(CCC3=CCCCC3)c(SCC(=O)N3CCCC3)nc2c1	none
CCN1CCN(c2ncnc3c2cnn3-c2ccc(Cl)cc2)CC1	none
Cc1cc(C)c2c(CC(=O)Nc3nccs3)coc2c1	none
COC(=O)CN(c1ccccn1)S(=O)(=O)c1ccccc1	HIV RNase H inh-1 73 | HIV RNase H inh-2 inactive
Cc1sccc1C1C(C#N)=C(N)SC(N)=C1C#N	HIV RNase H inh-1 59.9 | HIV RNase H inh-2 inactive
Cc1nc(SCC(=O)NCc2ccco2)c2c3c(sc2n1)CCCC3	none
CCOc1ccc(C(=O)Nc2c(C(N)=O)oc3ccccc23)cc1	none
CCCCc1ccc(CC(=O)O)cc1	HIV RNase H inh-1 55 | HIV RNase H inh-2 inactive
COc1ccc(OC)c(C(=O)c2ccc(C(=O)N3CCCCC3)cc2)c1	none
Cc1c(C(=O)Nc2ccccc2N2CCOCC2)sc2nc3n(c(=O)c12)CCC3	none
COc1ccc(C(=O)NCCn2ccc3ccccc32)c(OC)c1	none
CCOC(=O)c1c(N)sc(C(=O)N(C)C)c1C	none
Cc1ccc(-n2c(O)c(C=Nc3ccccc3N)c(=O)[nH]c2=O)cc1C	none
CCCCCCn1c(SCC(=O)OC)nc2c1c(=O)[nH]c(=O)n2C	HIV RNase H inh-1 93 | HIV RNase H inh-2 66
CCC(OC(=O)c1cc2sccc2n1C)C(=O)NCc1ccco1 (stereo unspecified)	none
CCn1c(=O)c(C(=O)NCc2cccnc2)c(O)c2ccccc21	none
CCC(CC)c1nc(NCCC(=O)O)c2ccccc2n1	HIV RNase H inh-1 76.2 | HIV RNase H inh-2 inactive
CCCCCCn1c(SCC(C)C)nc2c1c(=O)[nH]c(=O)n2C	none
CCCCCOC(=O)CSc1nc2c(c(=O)[nH]c(=O)n2C)n1Cc1ccc(Cl)cc1	none
Cc1noc(C)c1CSc1nnc(-c2ccccc2)n1Cc1ccco1	none
CCCCCSc1nc2c(c(=O)[nH]c(=O)n2C)n1C	none
CCOC(=O)c1c(C)n(C)c2ccc(OC(=O)c3ccoc3)cc12	none
CCOC(=O)CSc1cn2c(n1)CCC2	none
CC1=C(C#N)C(c2cn(-c3ccccc3)nc2-c2cccs2)C(C#N)=C(C)N1	none
O=C1C2C3C=CC(C3)C2C(=O)N1CNc1ccc(O)cc1 (stereo unspecified)	HIV RNase H inh-1 80 | HIV RNase H inh-2 inactive
CCCCS(=O)CC(COCc1ccccc1)OC(=O)CSc1nc(C)cc(C)n1 (stereo unspecified)	none
COCCn1c(COC)nc2ccccc21	none
N#Cc1c(N)sc(=S)c2c1CCN(Cc1ccccc1)C2	HIV RNase H inh-1 66.0 | HIV RNase H inh-2 inactive
COc1ccc(S(=O)(=O)N2CCN(CC(=O)Nc3ccc(C)c(F)c3)CC2)cc1	none
CN1CCN(c2ncnc3c2cnn3-c2ccc(Cl)cc2)CC1	none
COc1ccc(NC(=O)CSc2nc3sc(C)c(C)c3c(=O)n2Cc2ccco2)cc1	none
CC(=O)C1=C(C)N=c2s/c(=C/c3ccc4c(c3)OCO4)c(=O)n2C1c1ccc(N(C)C)cc1 (stereo unspecified)	none
NC(=O)CN1C(=O)C2C3C=CC(C3)C2C1=O (stereo unspecified)	none
O=C1c2ccccc2C(=O)N1CCc1nc2ccccc2c(=O)n1Cc1ccco1	none
COc1ccccc1NC(=O)CSc1nnc(COc2ccc(Cl)cc2)n1Cc1ccco1	none
CCOC(=O)c1cc2oc(C(c3nnnn3C3CCCCC3)N3CCOCC3)cc2[nH]1 (stereo unspecified)	none
CCOc1ccc(-n2ccnc2SCC(=O)NCc2ccc3c(c2)OCO3)cc1	none
CC1CCN(Cc2c(C#N)c3ccccc3n2C)CC1	none
Cc1ccc(S(=O)(=O)NCCN=C(CN2CCCC2)NS(=O)(=O)c2ccc(C)cc2)cc1	none
COC(=O)c1c(N)sc(C(C)=O)c1C	none
C=CCn1c(=O)[nH]c2cc(C(=O)N3CCN(c4cc(C)ccc4C)CC3)ccc2c1=O	HIV RNase H inh-1 80 | HIV RNase H inh-2 inactive
COC(=O)c1c(-c2ccccc2)csc1NC(=O)c1ccco1	none
CC(=O)Nc1ccc(C(=O)CSc2nnc3scc(-c4ccccc4)n23)cc1	none
CC(NC(=O)c1ccnc(C(C)(C)C)c1)c1ccccc1 (stereo unspecified)	none
COc1ccc(C2C3=C(CC(C)(C)CC3=O)Nc3c2c(=O)[nH]c(=O)n3Cc2ccccc2)cc1 (stereo unspecified)	none
CCSc1nc2sc3c(c2c2nnc(SCC(=O)NCc4ccco4)n12)CCCC3	none
CCOC(=O)C(NC(=O)c1ccccc1OCC)(Nc1ncccn1)C(F)(F)F (stereo unspecified)	none
COCCCn1c(SCC(=O)n2c(C)c(C)c3ccccc32)nnc1-c1ccoc1C	none
Cc1nn(-c2ccccc2)c2[nH]c(=O)c(CNCc3ccc4c(c3)OCO4)cc12	none
CCc1nnc(NC(=O)CSc2nnc(Cc3ccc(OC)cc3)o2)s1	none
CCn1c(C)cc(=S)c2ccccc21	none
CCOc1ccc(C(=O)Nc2cc(C)c3c(=O)oc4ccccc4c3n2)cc1	HIV RNase H inh-1 65 | HIV RNase H inh-2 inactive
CCOC(=O)c1c(C2COc3ccccc3O2)csc1NC(=O)c1ccco1 (stereo unspecified)	HIV RNase H inh-1 96.7 | HIV RNase H inh-2 54.2
CC1CC(C)CN(C(=O)CSc2nnc(-c3ccc(Cl)s3)o2)C1 (stereo unspecified)	none
COc1ccc(-n2c(C)cc(C(=O)COc3ccc(-n4cnnn4)cc3)c2C)cc1	HIV RNase H inh-1 53.2 | HIV RNase H inh-2 inactive
Cc1onc(-c2ccccc2Cl)c1C(=O)NCc1ccc(S(N)(=O)=O)cc1	none
CCOC(=O)C1CCN(C(=O)CN(c2ccc3c(c2)OCO3)S(C)(=O)=O)CC1	none
Cc1csc2ncc(C(=O)NC(C)c3ccccc3)c(=O)n12 (stereo unspecified)	none
CCC(COC(=O)Nc1cccc(C)c1)NC(=O)OCC(C)C (stereo unspecified)	none
COCCn1c(COc2ccc(C)cc2)nc2ccccc21	none
COc1cc(OC)nc(NC(=O)CSc2nc3ccccc3o2)n1	none
COC(=O)c1sc2cnccc2c1N	none
CC(C)Sc1nc2sc3c(c2c2nnc(SCC(=O)NCc4ccco4)n12)CCCC3	HIV RNase H inh-1 86 | HIV RNase H inh-2 67
CN(C)S(=O)(=O)c1cccc(CSc2cccc[n+]2[O-])c1	none
Cn1c(=O)[nH]c(=O)c2c1nc(NCCCO)n2CCCc1ccccc1	none
CCOC(=O)c1c(NC(=O)c2ccco2)sc2c1CCCC2	none
CCOc1ccc(OCC)c(NC(=O)CCn2cccc2)c1	none
CC1(C)CC2(CC(C)(C)NC(=O)N2)NC(=O)N1	none
C=CCn1c(SCC(=O)NCCCC)nc2scc(-c3ccco3)c2c1=O	none
CC1CCCN(C(=O)C2CCN(S(=O)(=O)c3cccc4cccnc34)CC2)C1 (stereo unspecified)	none
COc1ccc(-n2c(C)cc(C(=O)Cn3nnc4ccccc4c3=O)c2C)cc1	none

Screens (PubChem)
